Assay outcomes deposited in PubChem by several laboratories.
Phagocytosis inh: inhibitors of macrophage phagocytosis; 110,000 compounds, 0.07% hits; J774A.1 macrophage IgG-bead phagocytosis, imaging; AID 1029; inhibition, % at 5 µM;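 active = inhibition above the mean of the plate negative controls plus 5 SD, cut at about 13% in these data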;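 note: phagocytic index as fraction of beads internalized from green versus red external bead signal; plate controls were DMSO negative control for no effect and cytochalasin-D positive control for full effect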
MRP resist rev: reverses drug resistance mediated by MRP; H69AR cells + 2 uM doxorubicin, CellTiter-Glo, 72 h; AID 602; differential viability (reversal), % at 10 µM; 85,000 compounds, 0.04% hits;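 active = viability drop by adding the cancer drug above about 55%, with treated viability meeting a 40% cutoff, limit read from the data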;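 note: viability without doxorubicin minus viability with 2 µM doxorubicin for each compound; larger differential means the compound sensitizes cells more to doxorubicin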
CD11b adhes inh: blocks human CD11b/CD18 adhesion to fibrinogen; P05107+P11215; K562 CD11b/CD18 adhesion to fibrinogen, ATPlite luminescence; Mn2+ added to activate the integrin; inhibition, % at 10 µM; 93,000 compounds, 0.54% hits; AID 1497;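 active = primary inhibition of 50% or more at 10 µM, then 40% or more on retest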
MRP-1 activ: activators of MRP-1 | H69AR cells + doxorubicin, viability rescue, CellTiter-Glo | viability increase, % at 10 µM | 140,000 compounds, 0.61% hits;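 active = viability gain under doxorubicin at or above a set limit, the compound median plus 3 SD, cut at about 4.7% in these data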;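 note: MRP-1 overexpressing cells given doxorubicin 25 µM after compound pretreatment; 18-22 h compound pretreatment then 72 h with doxorubicin before readout; 0% = doxorubicin-only wells and 100% = vehicle-treated cells without doxorubicin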
CD11b adhes enh: increases human CD11b/CD18 adhesion to fibrinogen | P05107+P11215 | K562 CD11b/CD18 adhesion to fibrinogen, ATPlite luminescence | activation, % at 10 µM | 93,000 compounds, 0.07% hits | AID 1499;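 active = 10 µM primary screen giving 50% or more activity, confirmed by 40% or more on retest at that dose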
Smad3 inh: inhibitors of human Smad3 transcription factor binding; P84022; TR-FRET Smad3/Dy647-FoxH1 peptide binding, europium anti-His; inhibition, % at 25 µM; 88,000 compounds, 0.29% hits; AID 630;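 active = compounds that reduce the energy-transfer binding signal between the protein and its labelled peptide by more than half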;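 note: 0% = Smad3 plus labelled peptide maximal FRET and 100% = peptide-only background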
Target sequence (P84022 whole entry, looked up): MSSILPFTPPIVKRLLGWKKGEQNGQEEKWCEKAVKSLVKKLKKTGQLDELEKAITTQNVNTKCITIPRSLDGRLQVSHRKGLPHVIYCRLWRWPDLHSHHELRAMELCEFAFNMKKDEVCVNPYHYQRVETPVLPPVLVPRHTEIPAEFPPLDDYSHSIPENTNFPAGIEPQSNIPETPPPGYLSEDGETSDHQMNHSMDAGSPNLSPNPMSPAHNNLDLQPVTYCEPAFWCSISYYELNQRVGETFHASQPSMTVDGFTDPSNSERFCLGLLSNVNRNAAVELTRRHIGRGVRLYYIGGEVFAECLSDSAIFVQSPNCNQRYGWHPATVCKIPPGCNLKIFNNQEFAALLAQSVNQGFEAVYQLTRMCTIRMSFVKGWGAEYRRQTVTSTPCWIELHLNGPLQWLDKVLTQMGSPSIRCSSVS
An asterisk follows results filed as active. This is a sample that favours compounds with a hit; in the whole collection about 1.2% have one here.

What do the screens show for `COC(=O)c1sc(NC(=O)c2ccc(Cn3cc(Cl)cn3)o2)c(C#N)c1C`?
Phagocytosis inh: 3; CD11b adhes inh: 75; MRP-1 activ: -2; CD11b adhes enh: -8; Smad3 inh: -3

Results for CCOC(=O)Cc1nnc2c(Nc3ccc(C)cc3)nc3nonc3n12 ?
Phagocytosis inh: -1; MRP resist rev: -10; CD11b adhes inh: 2; MRP-1 activ: -3; CD11b adhes enh: 0; Smad3 inh: -6

Results for CCOC(=O)N1CCN(C(=O)CSc2nnc(COc3ccc(Cl)cc3)o2)CC1 ?
Phagocytosis inh: 0; MRP resist rev: 2; CD11b adhes inh: 9; MRP-1 activ: 5.8*; CD11b adhes enh: -3; Smad3 inh: 6

What do the screens show for `COc1cc(CN(C)CC(=O)c2[nH]c(C)c(C(C)=O)c2C)ccc1OC(F)F`?
CD11b adhes inh: 74*; MRP-1 activ: -2; CD11b adhes enh: -7

Results for C[N+](C)(C)CCN[N@+]1(C)CCCc2ccccc21 ?
Smad3 inh: 103*

How did O=C(NCc1ccccn1)c1cn(CCc2ccccc2)nn1 do in these assays?
Phagocytosis inh: 0; MRP resist rev: 57*; CD11b adhes inh: -16; MRP-1 activ: 0; CD11b adhes enh: -2; Smad3 inh: 3

How did c1ccc2c(c1)c1ccccc1n2Cn1c2ccccc2c2ccccc21 do in these assays?
Smad3 inh: -18

Results for CCC1=NN2C(=N)/C(=C\c3ccc(SCc4ccco4)o3)C(=O)N=C2S1 ?
Phagocytosis inh: -1; MRP resist rev: -7; CD11b adhes inh: 10; MRP-1 activ: 0; CD11b adhes enh: -1; Smad3 inh: 9

How did Cc1ccc(-c2nc3ccc(NS(=O)(=O)c4ccccc4)cc3[nH]2)o1 do in these assays?
Phagocytosis inh: 143*; MRP resist rev: 3; CD11b adhes inh: -34; MRP-1 activ: -1; CD11b adhes enh: -4; Smad3 inh: 11

What do the screens show for `COc1cc(NS(=O)(=O)c2ccc(N/C=C(\C#N)c3nc4cc(Cl)ccc4o3)cc2)nc(OC)n1`?
Phagocytosis inh: -1; CD11b adhes inh: 40; MRP-1 activ: 4.9*; CD11b adhes enh: -2

Results for O=C(c1cnn2c(C(F)(F)F)cc(-c3cccs3)nc12)N1CCN(C(c2ccccc2)c2ccccc2)CC1 ?
MRP resist rev: 5; MRP-1 activ: 8.3*; Smad3 inh: 3

How did Cc1cc(C(=O)Nc2cc(C)n(Cc3ccc(Cl)cc3)n2)no1 do in these assays?
MRP resist rev: -3; MRP-1 activ: 0; Smad3 inh: 1

How did N#Cc1nc(COc2ccc(Br)cc2)oc1NCCN1CCOCC1 do in these assays?
Phagocytosis inh: -2; CD11b adhes inh: -6; MRP-1 activ: 7.7*; CD11b adhes enh: 0

How did CC(=O)/C(C#N)=C1\NC(=O)C(Cc2ccc(C)c(C)c2)S1 (stereo unspecified) do in these assays?
Phagocytosis inh: -3; MRP resist rev: 11; CD11b adhes inh: 21; MRP-1 activ: 8.8*; CD11b adhes enh: -5; Smad3 inh: 14

Results for C=C(Cl)COc1ccc2c(CCCC)cc(=O)oc2c1 ?
Phagocytosis inh: -1; MRP resist rev: 18; CD11b adhes inh: -5; MRP-1 activ: 6.2*; CD11b adhes enh: 2; Smad3 inh: 1

What do the screens show for `C=CCn1c(NC(=O)c2ccccc2Cl)c(C#N)c2nc3ccccc3nc21`?
Phagocytosis inh: -1; MRP resist rev: -14; CD11b adhes inh: 97*; MRP-1 activ: -5; CD11b adhes enh: -8; Smad3 inh: 34

Results for CN(C)CCCCN1CCc2c(n(C)c3ccccc23)C1=O ?
Smad3 inh: -5

What do the screens show for `Fc1cccc(Cl)c1/C=N/N=C1c2ccccc2-c2ccccc21`?
Smad3 inh: 59*

How did Cc1cc(C)c(S(C)(=O)=O)c(Sc2ccc(Cl)cc2)n1 do in these assays?
MRP-1 activ: 5.4*

What do the screens show for `CC1(c2ccccc2)CC(C)(C)N2C(=O)/C(=C3\SC(=S)NC3=O)c3cccc1c32` (stereo unspecified)?
CD11b adhes inh: 100*; MRP-1 activ: -5; CD11b adhes enh: -5

How did O=C(Nc1ncc(Cc2ccccc2Cl)s1)c1ccc(-c2cccc([N+](=O)[O-])c2)o1 do in these assays?
Phagocytosis inh: -2; CD11b adhes inh: 10; MRP-1 activ: 5.2*; CD11b adhes enh: 7

What do the screens show for `COc1ccccc1N1CCN(C(=O)c2cc3c(s2)CCC3)CC1`?
MRP resist rev: -1; CD11b adhes inh: 48; MRP-1 activ: -3; CD11b adhes enh: 70*; Smad3 inh: 5

How did C/C(=N\NC(=O)c1cccc(S(=O)(=O)Nc2cccc(Cl)c2)c1)c1cccs1 do in these assays?
Phagocytosis inh: 8; CD11b adhes inh: -16; MRP-1 activ: 5.6*; CD11b adhes enh: -2

What do the screens show for `CCN(c1nc(C)cc(OC)n1)S(=O)(=O)c1ccccc1`?
Phagocytosis inh: 0; CD11b adhes inh: 1; MRP-1 activ: -3; CD11b adhes enh: 7

Results for N#CCSc1n[nH]c2nc3c(c(=O)n12)C1(CCCC1)Cc1ccccc1-3 ?
Phagocytosis inh: 1; MRP resist rev: 16; CD11b adhes inh: 78*; MRP-1 activ: 5.0*; CD11b adhes enh: -7; Smad3 inh: 0

What do the screens show for `CCCCOCCCNc1ncnc2c1[nH]c1ccccc12`?
Phagocytosis inh: -1; MRP resist rev: -22; CD11b adhes inh: 100*; MRP-1 activ: -4; CD11b adhes enh: -6; Smad3 inh: -10

Results for Cc1ccc(-c2noc(CCCOc3ccc(Cl)cc3Cl)n2)cc1 ?
Phagocytosis inh: 0; MRP resist rev: 2; CD11b adhes inh: 14; MRP-1 activ: 0; CD11b adhes enh: -2; Smad3 inh: 12

How did CN(CC(=O)Nc1nccs1)S(=O)(=O)c1ccc(F)cc1 do in these assays?
Phagocytosis inh: -4; MRP resist rev: -6; CD11b adhes inh: -2; MRP-1 activ: 0; CD11b adhes enh: -1; Smad3 inh: 19

What do the screens show for `CCC(Sc1nc2ccccc2o1)C(=O)Nc1nnc(C)s1` (stereo unspecified)?
Phagocytosis inh: 0; MRP-1 activ: 6.4*

How did CCCCNS(=O)(=O)c1ccc2nc(SCC(=O)Nc3sccc3C#N)[nH]c2c1 do in these assays?
Phagocytosis inh: 1; MRP resist rev: -16; CD11b adhes inh: 102*; MRP-1 activ: 1; CD11b adhes enh: -8; Smad3 inh: 15

What do the screens show for `Cc1nnc(NC(=O)COc2ccccc2)s1`?
Phagocytosis inh: 0; MRP resist rev: 1; CD11b adhes inh: -37; MRP-1 activ: 5.1*; CD11b adhes enh: -1; Smad3 inh: 8

What do the screens show for `CCCCOc1ccc(-c2nc(=S)[nH][nH]2)cc1`?
Phagocytosis inh: 2; MRP resist rev: -8; CD11b adhes inh: -41; MRP-1 activ: -2; CD11b adhes enh: -3; Smad3 inh: 2
